The campaign covered roughly 53,000 compounds. About 900 (1.7%) showed an effect of 50% or more. For the sample, strong results were picked, then their nearest neighbours and some compounds at random.
What follows are compounds tested on Mycobacterium tuberculosis (assay: Cornell - Phenotypic assay to identify agents that inhibit growth of Mycobacterium tuberculosis). Conditions: 10 mM as filed; unlikely as a test dose.
Format: functional
Set-up: scale not given: direction of the effect not stated beside the values

Row | Structure (SMILES) | Percent Effect [%]
1 | Cc1noc(Cl)c1CCC(=O)N1CCCCC1Cn1cccn1 (stereo not given) | -3.884
2 | Cn1cccc1C(O)CNC(=O)COc1ccc(Cl)cc1Cl (stereo not given) | 63.83
3 | Cc1cc(C)n(-c2nc(NCCCO)c3c4c(sc3n2)CCCC4)n1 | 82.78
4 | Cc1c(S(=O)(=O)NCC(C)C)cnn1C | -2.001
5 | CN1CCCC(c2cccc(-c3cccc(C(F)(F)F)c3)n2)C1 (stereo not given) | 30.4
6 | Cc1cccc(CN2CCCCC23CCNC3)n1.O=C(O)C(F)(F)F.O=C(O)C(F)(F)F (stereo not given) | 9.569
7 | N#Cc1ccc(N2CCC3(CCC(=O)N3CCN3CCCC3)CC2)nc1.O=C(O)C(F)(F)F.O=C(O)C(F)(F)F | 3.156
8 | COCC(C)NC(=O)NCCCc1cc(N)n(-c2ccccc2)n1 (stereo not given) | 4.106
9 | O=C(NCc1ccccc1Cn1cncn1)C1CCCC1 | 0.5526
10 | CS(=O)(=O)NC[C@]12COC[C@H]1CN(C(=O)C1CC=CC1)C2 | -4.911
11 | NC(=O)C1CCN(C(=O)NC2CCN(CC3CCCC3)C2)CC1 (stereo not given) | 21.86
12 | Cc1cnn(CC2CN(c3ncnc4ccccc34)CCO2)c1 (stereo not given) | 29.19
13 | Cc1c(CN2C[C@@H](O)[C@H](Oc3cccc(F)c3)C2)cnn1C | -27.75
14 | Cc1nccn1CCCn1cncc1-c1ccc2c(c1)CC(C)N2C.Cl (stereo not given) | 20.63
15 | Cc1cc2c(cc1Cl)C=CC1(CCN(C(=O)N3CCOCC3)CC1)O2 | 23.79
16 | Cc1ccc(S(=O)(=O)Nc2ccc(-n3cccc3C(=O)O)c(C)c2)cc1 | 24.84
17 | COc1cccc(O[C@H]2CCN(c3nc(C)cc(C)n3)CC[C@@H]2O)c1 | 6.067
18 | Cc1nc(C)n(CC2CCCCN2CC(=O)NCc2ccccn2)n1 (stereo not given) | 18.51
19 | NC(=O)CN1CCCCC1c1nc(N)ncc1-c1cccc(F)c1 (stereo not given) | -18.13
20 | CCC(Nc1nc(C(C)C)nc2c1cnn2C)c1ccncc1 (stereo not given) | 25.2
21 | CC(C)CN1CCC(c2nc3ccc(NC(C)C)cn3n2)CC1.O=C(O)C(F)(F)F.O=C(O)C(F)(F)F | 2.767
22 | O=C(O)c1c(Cl)ncn1-c1cccc2ccccc12 | 19.97
23 | CCOC(=O)c1cc(C(C)(O)CCC=C(C)C)on1 (stereo not given) | 106.6
24 | CCc1noc(CN(Cc2cccs2)CC2CCCO2)n1 (stereo not given) | -2.113
25 | Cc1nn(CC(C)C)cc1S(=O)(=O)N(C)Cc1nonc1C | 22.09

Row | Structure (SMILES) | Percent Effect [%]
26 | O=C(c1ccoc1)N1CC[C@@H]2O[C@@H](COCc3ccncc3)CC[C@@H]21 | 17.45
27 | CN(CCCc1cnn(C)c1)Cc1cc2n(n1)CCCNC2 | 18.02
28 | CN(C)c1ncc(-c2cc(C(=O)O)n(CC3CC3)c2)cn1 | 80.35
29 | O=C1NCCCc2[nH]c(Cc3cccc(Cl)c3)nc21 | -7.355
30 | Cc1nn(C)cc1-c1cc(C(=O)NCC(C)(C)c2ccccc2F)n[nH]1 | -16.11
31 | CC1CCCN(C(=O)c2nnn(-c3ccc(C(F)(F)F)cc3)n2)C1 (stereo not given) | 77.62
32 | CCCS(=O)(=O)N1CCCC(c2nc(-c3ccccc3)c[nH]2)C1 (stereo not given) | 56.46
33 | CC(C)[C@H]1CN(Cc2ccncc2)C[C@@H]1NC(=O)C1(C#N)CCOCC1 | 8.101
34 | COc1cccc(CN(C)C(=O)CCC(=O)c2ccc(Cl)cc2)c1OC | 54.4
35 | NCc1cn(-c2ccccc2C(=O)NCc2ccccc2Cl)cn1 | -8.218
36 | COCc1cc(CNCc2c(C)n(CC(C)C)c3ccccc23)n[nH]1 | 48.01
37 | CC(=O)N1CCOC(c2ccnc(N(C)C)n2)C1 (stereo not given) | 23.94
38 | CC(C)C(NC(=O)c1nc(N2CCOCC2)ncc1Cl)c1cccs1 (stereo not given) | 19.79
39 | NCCc1cccc(CN2CCN(c3ccccc3)C(=O)C2)c1 | -23.11
40 | O=C(c1cnn2c(-c3ccco3)ccnc12)N1CCCCCC1 | 38.47
41 | C=Cn1ncc(CN2CCC(c3ncc(Cl)cc3S(C)(=O)=O)CC2)c1C | 0.06604
42 | O=C(c1ccccc1F)N1CC[C@@H]2CN(c3ncccn3)CCO[C@@H]2C1 | 12.82
43 | COc1ccc(Oc2cncc(C3CCCN3C(C)=O)n2)cc1 (stereo not given) | -6.062
44 | Cc1nc[nH]c1CNCc1cccnc1N(C)C1CCCCC1 | -125.1
45 | Cc1cccc(SC2CCN(C(=O)CCCS(N)(=O)=O)CC2)c1 | 37.58
46 | Cc1cc(-c2cnc(NCc3ccncc3)nc2C(C)C)on1 | 71.23
47 | CN(C)c1ccc(C2CCN(c3cnccn3)CC2)nc1 | 63.52
48 | COCCN1C(=O)CC(N2CCN(c3ccc(F)cc3)CC2)C1=O (stereo not given) | 4.981
49 | Cc1ccc(C#N)c(N2CC(C)(C)[C@@](C)(O)C2)n1 | 10.2
50 | COCc1ccc(CNc2cnn(C(C)(C)C)c(=O)c2Cl)cc1 | 55.73

Row | Structure (SMILES) | Percent Effect [%]
51 | Cc1c(-c2nc3cc(S(=O)(=O)N4CCCC4)ccc3n2C)cnn1C | -4.812
52 | CN1CCC(N(CCc2ccccc2)C(=O)COCC2CCCO2)CC1 (stereo not given) | 41.94
53 | CC(C)c1ccc(NC(=O)Cn2cc(I)cn2)cc1 | 64.63
54 | O=C(NCCc1cc(N2CCOCC2)nc(N2CCCC2)n1)C1CC1 | 50.32
55 | O=C(COc1coc(CN2CCCCC2)cc1=O)c1ccccc1 | -5.787
56 | CC(=O)N1CCCC1c1nc(C)c2c(n1)N(Cc1ccccn1)CCC2 (stereo not given) | -10.82
57 | CN(C)[C@H]1CCN(c2nc(C(C)(C)C)nc3c2cnn3C)C1 | 15.83
58 | CCNc1ncc(C(=O)NCc2ccc(F)c(C(F)(F)F)c2)cn1 | -33.7
59 | Cc1ccc(OCCCNC(=O)C2(C)CC(=O)N3C=CC=CC3=N2)cc1 (stereo not given) | 45.74
60 | COc1cccc(CC2CN(C3CC(C)(C)NC(C)(C)C3)CCO2)c1 (stereo not given) | -51.86
61 | N#Cc1cn[nH]c1NCc1cc(Cl)cc(Cl)c1O | 4.06
62 | Cc1[nH]ncc1CCCNC(=O)Nc1ccccc1 | -14.63
63 | CN(C)c1ncc(CN2CCCC(Nc3ccc4c(c3)OCCO4)C2)s1 (stereo not given) | 37
64 | Cc1cc(NS(=O)(=O)c2ccc(Cl)s2)ccc1-n1cccc1C(=O)O | 25.94
65 | Cc1noc(C(C)Nc2ccc3c(c2)CCC3)n1 (stereo not given) | -0.4193
66 | CC(C)N1CCCC1c1cc(CCO)[nH]n1 (stereo not given) | 11.54
67 | COCCC1(CNC(=O)Nc2ccc(-n3nccn3)cc2)CCC1 | 32.79
68 | CCc1nc(CNc2nc3c(s2)c(C)nn3C)cs1 | 82.51
69 | CCc1sc(-c2nnc(CNCCn3cc(C)cn3)o2)cc1C | 69.26
70 | COc1ccccc1NC(=O)CC(C)NCc1scnc1C (stereo not given) | -11.77
71 | Cc1cc(CNC(=O)N2CCOC(c3ccccc3Cl)C2)no1 (stereo not given) | -0.6476
72 | Cc1cc(-c2cc(F)ccc2C(=O)O)nc(C2CCCN(C)C2)n1 (stereo not given) | 0.614
73 | Cl.Fc1cccc(CN2CCC(c3cc4ncccc4cn3)CC2)c1F | 106.5
74 | O=C(Cn1ccnc1)N1C[C@@H]2CC[C@H](Oc3ccccc3F)[C@@H]2C1 | -34.19
75 | Cc1cc2ccccc2n1CCC(=O)N1CCN(C)CC1C(N)=O (stereo not given) | 81.47

Row | Structure (SMILES) | Percent Effect [%]
76 | CC1Cc2cc(-c3cncn3CC(=O)NC(C)(C)C)ccc2N1C.Cl (stereo not given) | -2.378
77 | O=C(NC1CCCN(CCc2ccccc2)C1)c1ccccn1 (stereo not given) | 35.43
78 | CN(C)S(=O)(=O)N1CCN(c2ccnc(N3CCCC3)n2)CC1 | 12.56
79 | Cc1csc(CNc2cccc(OCCN3CCCC3)c2)n1 | 34.79
80 | Cc1cccc(NC(=O)[C@@H]2CCCN2Cc2ccc(C#N)cc2F)n1 | 12.34
81 | O=C(c1csc(-c2cnccn2)n1)N1CCCC1Cn1cccn1 (stereo not given) | -12.16
82 | Cc1cc(CN2C[C@@H]3COC[C@@H](C(=O)N4CCCCO4)[C@@H]3C2)oc1C.O=C(O)C(F)(F)F | 19.33
83 | CN(CC(=O)N(CCC#N)c1ccccc1)C1CCc2ccccc21 (stereo not given) | 6.676
84 | Cc1nc(O)cc(C2(C)CCCNC2)n1.Cl (stereo not given) | 37.37
85 | CCc1c(O)nc(SCC(=O)c2ccccc2)n(-c2ccccc2)c1=O | 13.57
86 | COc1ccc(OC)c([C@@H]2N[C@H](c3nccs3)Cc3ccsc32)c1 | 46.52
87 | CCc1noc(C(C)N2CCN(c3ccc(C#N)cn3)CC2)n1 (stereo not given) | -10.8
88 | O=C(NC1CCC1)C1=NOC2(CCN(Cc3ccccc3)C2)C1 (stereo not given) | -9.005
89 | Cc1cnn(C2CN(Cc3nc(-c4ccccn4)no3)C2)c1 | -25.23
90 | Cc1[nH]/c(=N\C(=O)c2csc(NC3CCCC3)n2)sc1C | 105
91 | Clc1ccc(OCCNC2(c3ccc(Br)cc3)CCOCC2)cc1 | 68.56
92 | CC(NC(=O)c1cc(-c2cccc(Cl)c2)no1)C(=O)N(C)C (stereo not given) | 9.545
93 | CCOC(=O)CC(c1ccc(OC)c(OC)c1)c1c(O)n[nH]c1C (stereo not given) | 17.75
94 | COc1cc(C(=O)Nc2nc(C)no2)ccc1C | 102.2
95 | COc1c(C)cnc(CN(C)C(=O)Nc2ccc3c(c2)CCO3)c1C | 65.58
96 | Cc1nn2c(NC(=O)CSc3nccn3C)csc2nc1=O | -11.03
97 | COc1ncccc1CNCc1c(C)nn(C)c1N(C)C | -66.33
98 | CCN1CCN(C(=O)NCc2cccnc2-n2cccn2)CC1 | -23.25
99 | CO[C@@H]1CC[C@H]2[C@H]1OCCN2C(=O)COc1ccc(F)cc1 | 15.86
100 | CC(C)C(NC(=O)c1ccc(N2CCOCC2)nc1)c1cccs1 (stereo not given) | 5.892

Source: ChEMBL document CHEMBL3988442, “University of Dundee, Small-Polar-MMV Screening Library” (2021)
